Several values for one entry are separate records, joined by “and”; a condition that tells them apart may be missing. Equal values may be shown once. Where a structure was tested more than once in an assay, its records may differ in their call. Activity calls are given as the source filed them. How the source made its calls: active means hit-call score of the fitted dose curve at least 0.9, where 1 is the maximum; inactive means score below 0.9.

Read-out in assay [1]: Interleukin-1 alpha (IL1a), IL1A (gene 3552)
Kind of assay: BSK_KF3CT_IL1a: BioMAP Diversity Plus: KF3CT Assay for Interleukin-1 alpha (IL1a) Biomarker Activity (AID 2283070). Particulars: primary human keratinocytes with fibroblasts; actives raise or lower the signal. Summed up: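 Chemicals were dosed onto co-cultured human keratinocytes and foreskin fibroblasts, IL-1a was quantified by ELISA at 24 h, and activity was fitted in both directions relative to DMSO controls.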

Read-out in assay [2]: TIMP metallopeptidase inhibitor 2 (TIMP2), TIMP2 (gene 7077)
Kind of assay: BSK_KF3CT_TIMP2: BioMAP Diversity Plus: KF3CT Assay for TIMP metallopeptidase inhibitor 2 (TIMP2) Biomarker Activity (AID 2283071). The settings on record: primary human keratinocytes with fibroblasts; actives raise or lower the signal. Summed up: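 Human primary keratinocyte/foreskin fibroblast co-culture dosed with chemical and sampled at 24 h. TIMP-2 levels quantified by ELISA; bidirectional fitting against DMSO negative control as baseline.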

Read-out in assay [3]: Transforming growth factor beta 1 (TGFb1), TGFB1 (gene 7040)
The experiment in a line: BSK_KF3CT_TGFb1: BioMAP Diversity Plus: KF3CT Assay for Transforming growth factor beta 1 (TGFb1) Biomarker Activity (AID 2283072). The settings on record: primary human keratinocytes with fibroblasts; actives raise or lower the signal. In short, it runs like this:
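Human keratinocyte plus foreskin fibroblast primary co-culture, dosed with chemical for 24 h. TGF-b1 quantified by ELISA. Activity fitted bidirectionally against DMSO negative control as baseline.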

Read-out in assay [4]: C-C motif chemokine 2 (Homo sapiens) (UniProt P13500)
Kind of assay: BSK_KF3CT_MCP1: BioMAP Diversity Plus: KF3CT Assay for Monocyte Chemoattractant Protein 1 (MCP1/CCL2) Biomarker Activity (AID 2283073). The settings on record: primary human keratinocytes with fibroblasts; actives raise or lower the signal. In short, it runs like this:
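ELISA read-out of MCP-1, 24 h post-dose, in primary human skin keratinocytes co-cultured with fibroblasts. Parallel SRB staining monitors cytotoxicity; changes fitted both directions relative to DMSO.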

Read-out in assay [5]: Matrix Metallopeptidase 9 (MMP9), MMP9 (gene 4318)
Kind of assay: BSK_KF3CT_MMP9: BioMAP Diversity Plus: KF3CT Assay for Matrix Metallopeptidase 9 (MMP9) Biomarker Activity (AID 2283074).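 On AC50: MMP9 protein level quantified by ELISA in the co-culture.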 The settings on record: primary human keratinocytes with fibroblasts; actives raise or lower the signal. In short, it runs like this: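 Human keratinocyte/foreskin fibroblast co-culture; compound added; 24 h; MMP-9 by ELISA; bidirectional fit vs DMSO baseline.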

Read-out in assay [6]: urokinase plasminogen activator (uPA), PLAU (gene 5328)
Kind of assay: BSK_KF3CT_uPA: BioMAP Diversity Plus: KF3CT Assay for urokinase plasminogen activator (uPA) Biomarker Activity (AID 2283075). Particulars: primary human keratinocytes with fibroblasts; actives raise or lower the signal. Summed up:
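ELISA readout of uPA, analyzed for signal gain or loss relative to DMSO, from a human primary keratinocyte–foreskin fibroblast co-culture measured 24 h after chemical treatment.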

Read-out in assay [7]: E-selectin (Homo sapiens) (UniProt P16581)
Kind of assay: BSK_LPS_Eselectin: BioMAP Diversity Plus: LPS Assay for Eselectin Biomarker Activity (AID 2283077). Particulars: primary human HUVEC with PBMC; actives raise or lower the signal. Summed up:
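E-selectin ELISA on LPS-stimulated endothelial cell/PBMC co-cultures, read 24 h post-treatment; gains and losses fitted against DMSO. Parallel SRB staining (0.1% SRB after 10% TCA fixation, 560 nm) flags overt cytotoxicity.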

Read-out in assay [8]: Interleukin-8 (IL8), CXCL8 (gene 3576)
Kind of assay: BSK_LPS_IL8: BioMAP Diversity Plus: LPS Assay for Interleukin-8 (IL8) Biomarker Activity (AID 2283078). Particulars: primary human HUVEC with PBMC; actives raise or lower the signal. In short, it runs like this: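 ELISA read-out of IL-8 after 24 h chemical treatment of LPS-activated endothelial/PBMC human primary co-cultures. Changes either up or down relative to DMSO; overt cytotoxicity checked by sulforhodamine B staining in parallel wells.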

Assay [9] is described as follows: BSK_LPS_SRB: Viability Assessment in the BioMAP Diversity Plus: LPS Assay (AID 2283079).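 Further: total protein by sulforhodamine B absorbance as a cytotoxicity measure; measured one day after compound addition; fitted in both directions against DMSO so loss or gain of signal counts.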 The settings on record: primary human HUVEC with PBMC. Summed up:
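SRB viability endpoint: cells fixed with 10% TCA, stained with 0.1% SRB, read at 560 nm, 24 h post-dose. HUVEC/PBMC co-culture; signal change in either direction scored relative to DMSO.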

Read-out in assay [10]: CD40, CD40 (gene 958)
Kind of assay: BSK_LPS_CD40: BioMAP Diversity Plus: LPS Assay for CD40 Biomarker Activity (AID 2283076). The settings on record: primary human HUVEC with PBMC; actives raise or lower the signal. Summed up: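 In the LPS system of human endothelial cells with peripheral blood mononuclear cells, CD40 levels were read by ELISA 24 h post-treatment. Signal changes in either direction were fitted against the DMSO baseline, with parallel SRB protein staining.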

E-selectin (Homo sapiens), sequence (P16581 whole entry, looked up): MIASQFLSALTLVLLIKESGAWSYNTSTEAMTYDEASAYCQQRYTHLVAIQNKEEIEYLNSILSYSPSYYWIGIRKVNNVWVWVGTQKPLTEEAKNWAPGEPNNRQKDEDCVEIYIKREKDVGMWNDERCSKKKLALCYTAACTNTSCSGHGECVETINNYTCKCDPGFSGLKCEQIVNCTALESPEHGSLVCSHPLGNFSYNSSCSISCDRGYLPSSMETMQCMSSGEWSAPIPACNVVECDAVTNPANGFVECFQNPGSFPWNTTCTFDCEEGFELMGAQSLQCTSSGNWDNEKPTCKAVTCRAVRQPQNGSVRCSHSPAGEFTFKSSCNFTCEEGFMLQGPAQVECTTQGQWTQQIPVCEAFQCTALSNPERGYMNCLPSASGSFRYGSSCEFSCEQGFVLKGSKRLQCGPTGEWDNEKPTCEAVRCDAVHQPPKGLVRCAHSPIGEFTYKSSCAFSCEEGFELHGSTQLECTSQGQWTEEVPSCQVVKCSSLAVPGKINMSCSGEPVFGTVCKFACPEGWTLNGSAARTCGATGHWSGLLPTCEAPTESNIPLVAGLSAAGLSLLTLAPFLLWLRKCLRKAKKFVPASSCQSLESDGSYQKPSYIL

On to `CN1CSC(=S)N(C)C1`, for which the outcome in [1], in assay [2], in assay [3], in assay [4], in assay [6] and in assay [9] was inactive. For the same molecule, the AC50 in assay [5] was 14.4 µM (active); in [7], 19 µM (active); in [8], 13 µM (active).
Take `CCOc1nc(NC)nc(NC(=O)NS(=O)(=O)c2ccccc2C(=O)OC)n1`: the result in [1], in [2], in assay [3], in assay [4], in [7] and in [8] was inactive. Further, the result in assay [9] was inactive. Moreover, the AC50 in assay [5] was 30.4 µM (active); in assay [6] it was 37 µM (active).
In the case of `CNC(=O)Oc1ccccc1OC(C)C`, the values for the concentration at half-maximal activity (AC50) in assay [1] and in assay [4] were 0.987 µM (active) and 0.147 µM (active), respectively. For the same molecule, the outcome in assay [2], in [3], in assay [5], in assay [6], in [10] and in assay [7] was inactive. For the same molecule, the outcome in [8] and in assay [9] was inactive.
With `ClC1C(Cl)C(Cl)C(Cl)C(Cl)C1Cl` (centres undefined), the outcome in assay [1], in [2], in assay [3], in [4], in assay [5] and in [6] was inactive. The result in assay [10], in assay [7], in assay [8] and in assay [9] was inactive. The AC50 in assay [2] and in [3] was 20 µM (active) throughout.
Regarding `Clc1ccccc1-c1nnc(-c2ccccc2Cl)nn1`, the half-maximal activity concentration (AC50) in assay [1] was 2.76 µM (active). The result in assay [2], in assay [3], in assay [4], in [5], in assay [6] and in assay [7] was inactive. For the same molecule, the result in assay [8] and in [9] was inactive.
Consider `O=C(O)C(F)(F)C(F)(F)C(F)(F)C(F)(F)C(F)(F)C(F)(F)C(F)(F)F`, for which the concentration at half-maximal activity (AC50) in [1] was 30 µM (active); in assay [10], 23.1 µM (active); in assay [7], 16.1 µM (active); in assay [8], 30 µM (active) and 13.3 µM (active). The result in assay [1], in assay [2], in assay [3], in assay [4], in assay [5] and in assay [6] was inactive. Further, the outcome in [10], in assay [7], in [8] and in assay [9] was inactive.
On to `C[C@H]1[C@H](c2ccc(Cl)cc2)SC(=O)N1C(=O)NC1CCCCC1`, for which the result in [1], in assay [2], in assay [3], in assay [4], in assay [6] and in assay [10] was inactive. In addition, the outcome in [7] and in assay [8] was inactive. Moreover, the AC50 in assay [5] is 9.22 µM (active); in [9] it was 10.9 µM (active).
Take `COc1cc(OC)nc(NC(=O)NS(=O)(=O)c2cc(NC=O)ccc2C(=O)N(C)C)n1`: the result in assay [1], in assay [2], in assay [3], in assay [4], in [5] and in assay [6] was inactive. In addition, the outcome in assay [7], in assay [8] and in assay [9] was inactive.
Regarding `CCCN(CCOc1c(Cl)cc(Cl)cc1Cl)C(=O)n1ccnc1`, the outcome in assay [1], in [2], in assay [3], in assay [4], in [5] and in assay [6] was inactive. Moreover, the result in assay [7] and in assay [8] was inactive. For the same molecule, the AC50 in assay [9] was 31.4 µM (active).
Take `COc1nn(CSP(=S)(OC)OC)c(=O)s1`: the result in assay [1], in [2], in assay [3], in [4], in assay [5] and in assay [6] was inactive. Further, the result in [8] and in [9] was inactive. The AC50 in assay [7] is 4.79 µM (active).
For `CC[C@H](C)[C@H]1O[C@]2(C=C[C@@H]1C)C[C@@H]1C[C@@H](C/C=C(\C)[C@@H](O[C@H]3C[C@H](OC)[C@@H](O[C@H]4C[C@H](OC)[C@@H](O)[C@H](C)O4)[C@H](C)O3)[C@@H](C)/C=C/C=C3\CO[C@@H]4[C@H](O)C(C)=C[C@@H](C(=O)O1)[C@]34O)O2` (tested in a mixture with another compound), the half-maximal activity concentration (AC50) in [1] was 6.95 µM (active); in [2], 12.6 µM (active); in assay [3] it was 31.7 µM (active); in assay [4], 7.59 µM (active); in assay [5], 5.77 µM (active); in [6] it was 15.5 µM (active). For the same molecule, the AC50 in assay [10] was 6.65 µM (active); in assay [7], 9.62 µM (active); in assay [8], 5.94 µM (active); in assay [9], 6.41 µM (active).
Turning to `CCOC1Oc2ccc(OS(C)(=O)=O)cc2C1(C)C` (centres undefined), the result in assay [1], in assay [2], in assay [3], in [4], in assay [5] and in [6] was inactive. Further, the outcome in [7], in assay [8] and in assay [9] was inactive.

For the origin of these results see PubChem BioAssay (EPA / NIEHS).
